# Records with an inconclusive call do not appear. Activity calls are given as the source filed them.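 How the source made its calls, unless noted: active means GFP response, as percent of the DMSO control, above the screen-wide mean plus 3 SD, about 139; inconclusive means no response measured because the compound's own fluorescence interfered; inactive means the rest.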
# What was measured:
# [1] = rapamycin-like changes in RPL19A-GFP expression – cell-based, S. cerevisiae, multiplex flow cytometry, primary screen (AID 1862; in the data active means percent of DMSO control GFP below about 86%;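 further: lower values mimic rapamycin by blocking the RPL19A rise seen in DMSO cells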); conditions: S. cerevisiae RPL19A-GFP strain, flow cytometry fluorescence, 3 h; at 10 µM; stronger effect = lower value
# [2] = TOR pathway GLN3 branch reporter MEP2-GFP changes – S. cerevisiae, multiplex flow cytometry, primary screen (AID 1867);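 further: median GFP channel fluorescence of barcode-gated MEP2-GFP cells measured by flow cytometry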; conditions: S. cerevisiae MEP2-GFP strain, 3 h, at 10 µM, stronger effect = higher value, 100% means same as DMSO wells
# [3] = TOR pathway RTG branch CIT2 reporter changes – S. cerevisiae, GFP fusion, multiplex flow cytometry, primary screen (AID 1870;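 active means percent response above a set limit, the screen-wide mean plus 3 SD, cut at about 130% in these data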;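 further: barcoded CIT2-GFP strain pooled with four other GFP strains with rapamycin as positive control; median GFP fluorescence per well over plate mean of DMSO wells so 100% = DMSO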); conditions: S. cerevisiae CIT2-GFP expression, 3 h, at 10 µM, stronger effect = higher value
# [4] = TOR pathway LAP4-GFP level changes – S. cerevisiae, multiplex flow cytometry, primary screen (AID 1873;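 active means GFP signal, as percent of the solvent control, above the screen mean plus 3 SD, about 149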); conditions: S. cerevisiae LAP4-GFP expression, 3 h, at 10 µM, stronger effect = higher value
# [5] = reduced mouse 2C T cell binding to pMHC/ICAM-1 vesicles – MLPCN validation set, flow cytometry, LFA-1/ICAM-1 modulator project, pilot screen (AID 2523;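 active means response below a set limit, under 55% cells CD8-positive and vesicle-bound, and CD8 cells' 90th-percentile brightness under 279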;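 on vesicle binding response: mean PE anti-B7-1 fluorescence of CD8+ cells relative to row control; 100% = QL9-loaded vesicles with DMSO vehicle in the same plate row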); conditions: 2C mouse CD8+ T cells, at 7 µM, stronger effect = lower value; double positive events: measured here: CD8+/vesicle+ event percentage
# [6] = target: Integrin beta-1 (Homo sapiens) + Integrin alpha-4 (Homo sapiens) (UniProt P13612+P05556); test: alpha4beta1 integrin LIBS antibody binding reduction – U937 cells, HUTS-21 mAb, flow cytometry, validation set, VLA-4 allosteric modulator project, pilot screen (AID 2674;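 active means inhibition above 50%, about 3 SD of the validation set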;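 further: antibody binding induced by the VLA-4 ligand LDV present at three times its Kd; 0% = LDV ligand with antibody and no compound and 100% = antibody without LDV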); conditions: HUTS-21 LIBS mAb binding, at 6.7 µM, stronger effect = higher value, binding induced by LDV ligand
# [7] = calorie-restriction mimetic ROS inhibitors, yeast – validation compound set, pilot screen (AID 2706;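 active means superoxide response below 65% of plate, a cut near 3 SD across the whole screen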;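 further: yeast exposed to compound for one week at 30 degrees C before staining; 100% = mean of all compound wells on the same plate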); conditions: S. cerevisiae aging, superoxide DHE fluorescence; at 10 µM, stronger effect = lower value
# [8] = target: Beta-adrenergic receptor kinase 1 (Homo sapiens) (UniProt P25098); test: GRK2 binders displacing RNA aptamer, biochemical, validation, human GRK2, bead flow cytometry (AID 488806;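 active means aptamer binding inhibition above 30%, about 3 SD of noise from non-fluorescent compounds; inactive means inhibition at or below 30%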); conditions: bead-bound GRK2, FAM-aptamer displacement, at 10 µM, stronger effect = higher value
# [9] = target: Beta-2 adrenergic receptor (Homo sapiens) (UniProt P07550); test: agonist-induced loss of surface beta2AR – cell-based, FAP fluorogen, flow cytometry, validation set, pilot screen (AID 504459;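 active means percent response above 42, roughly 3 SD of non-fluorescent test compounds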;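 further: agonist-driven loss of surface beta2AR via internalization measured by FAP dye flow cytometry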); conditions: Am2.2-beta2AR cells, at 10 µM, stronger effect = higher value
# [10] = target: AP-2 complex subunit beta (Homo sapiens) (UniProt P63010); test: beta-arrestin/AP2 interaction blockers – biochemical, validation set, GST-AP2 beads, flow cytometry, pilot screen (AID 504541;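 active means inhibition above 54%, about 3 SD of non-fluorescent compounds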;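 further: AP2 carries R879A mutation and is captured from E. coli lysate; bead-bound FITC arrestin peptide fluorescence measuring arrestin peptide binding to AP2; 0% = DMSO wells and 100% = excess unlabeled arrestin peptide control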); conditions: FITC arrestin peptide, at 10 µM, stronger effect = higher value, AP2 beta2 appendage fragment, R879A mutant
# [11] = cytosolic pH regulators acting via V-ATPase – S. cerevisiae, pHLuorin, HTS validation (AID 504600; in the data active means response above about 15%;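 further: plate controls were DMSO for no effect and reference compound for full effect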); conditions: V-ATPase proton transport, at 10 µM, stronger effect = higher value
# [12] = test system: anti-desmoglein-3 scFv antibody binding to human DSG3; test: blockers of pathogenic pemphigus antibody–desmoglein-3 binding – biochemical, validation compound set, bead-based, flow cytometry, pilot screen (AID 588368;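 active means binding below the plate cutoff, the plate median minus 3 SD, with a reading above zero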;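 further: signal is the median channel fluorescence of bead-bound GFP antibody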); conditions: Protein G beads, DSG3-Fc, scFv-GFP binding, at 10 µM, stronger effect = lower value
# [13] = Nile Red efflux blockade in pump-expressing yeast – validation compound set, multiplex, phenotypic, pilot screen (AID 588506;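 active means efflux inhibition above 0.42, the validation set average plus 4 SD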;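 further: Nile Red retained in cells so higher fluorescence means more efflux inhibition; 0 = negative control wells and 1 = enniatin B 25 µM full block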); conditions: S. cerevisiae pump-expressing triplex, Nile Red efflux flow cytometry; at 10 µM; stronger effect = higher value; the pumps come from Candida albicans
# [14] = target: ATP-binding cassette sub-family B member 6 (Homo sapiens) (UniProt Q9NP58); test: blockers of ABCB6-driven porphyrin uptake – K562-ABCB6 cells, flow cytometry, validation set, pilot screen (AID 588550;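 active means inhibition above the screen-wide mean plus 3 SD, about 51%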;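 further: 0% = DMSO wells and 100% = benzethonium chloride 70 µM positive control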); conditions: K562-ABCB6 porphyrin accumulation, 1 h, at 10 µM, stronger effect = higher value
# [15] = AML differentiation inducers, ER-HoxA9 marrow cells – cell-based, GFP/MAC1 double positive, flow cytometry, validation set, primary screen (AID 588685;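 active means differentiation response of at least 50%, scaled between solvent and reference control, from cells with both markers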;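 further: compound exposure lasts four days before antibody staining and flow analysis; 0% = DMSO wells and 100% = 5 µM fulvestrant positive control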); conditions: stronger effect = higher value, normalized: vehicle 0, fulvestrant 100
# [16] = yeast AGP1-GFP level changes, GLN3 branch – cell-based, multiplex flow cytometry, S. cerevisiae, primary screen (AID 1887;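 active means GFP signal above the screen-wide mean plus 3 SD, that is over about 124.5% of the solvent control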;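 further: AGP1-GFP fusion strain of S. cerevisiae within a five-strain barcoded multiplex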); conditions: 3 h, at 10 µM, stronger effect = higher value
# Chain of AP-2 complex subunit beta (Homo sapiens) (P63010 whole entry, looked up, the tested form may be a part, one chain of several): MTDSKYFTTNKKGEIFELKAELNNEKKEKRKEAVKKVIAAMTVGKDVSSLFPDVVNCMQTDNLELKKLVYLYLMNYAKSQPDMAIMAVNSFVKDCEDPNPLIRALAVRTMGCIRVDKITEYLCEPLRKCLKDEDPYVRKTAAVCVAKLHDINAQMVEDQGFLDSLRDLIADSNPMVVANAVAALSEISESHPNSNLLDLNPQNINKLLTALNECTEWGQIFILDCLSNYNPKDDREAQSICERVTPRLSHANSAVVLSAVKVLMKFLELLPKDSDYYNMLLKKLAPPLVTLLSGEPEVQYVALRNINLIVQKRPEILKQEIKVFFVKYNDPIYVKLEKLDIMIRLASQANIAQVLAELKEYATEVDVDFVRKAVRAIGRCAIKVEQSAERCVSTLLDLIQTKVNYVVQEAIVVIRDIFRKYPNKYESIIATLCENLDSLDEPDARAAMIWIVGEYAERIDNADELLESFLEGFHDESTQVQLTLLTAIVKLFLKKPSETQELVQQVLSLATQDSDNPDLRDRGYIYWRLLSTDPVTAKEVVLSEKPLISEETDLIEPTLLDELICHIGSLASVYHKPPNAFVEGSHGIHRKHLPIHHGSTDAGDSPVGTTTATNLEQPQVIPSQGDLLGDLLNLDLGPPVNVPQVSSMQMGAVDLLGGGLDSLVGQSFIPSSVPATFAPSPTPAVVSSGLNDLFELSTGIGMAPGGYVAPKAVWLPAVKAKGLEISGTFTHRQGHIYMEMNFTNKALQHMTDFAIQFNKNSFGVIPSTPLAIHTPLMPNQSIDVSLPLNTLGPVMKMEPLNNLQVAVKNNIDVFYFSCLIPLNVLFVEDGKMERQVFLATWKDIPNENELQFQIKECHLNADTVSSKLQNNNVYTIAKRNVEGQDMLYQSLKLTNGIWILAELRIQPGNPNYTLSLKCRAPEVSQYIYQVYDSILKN
# Chain of Integrin beta-1 (Homo sapiens) + Integrin alpha-4 (Homo sapiens) (P05556 whole entry, looked up): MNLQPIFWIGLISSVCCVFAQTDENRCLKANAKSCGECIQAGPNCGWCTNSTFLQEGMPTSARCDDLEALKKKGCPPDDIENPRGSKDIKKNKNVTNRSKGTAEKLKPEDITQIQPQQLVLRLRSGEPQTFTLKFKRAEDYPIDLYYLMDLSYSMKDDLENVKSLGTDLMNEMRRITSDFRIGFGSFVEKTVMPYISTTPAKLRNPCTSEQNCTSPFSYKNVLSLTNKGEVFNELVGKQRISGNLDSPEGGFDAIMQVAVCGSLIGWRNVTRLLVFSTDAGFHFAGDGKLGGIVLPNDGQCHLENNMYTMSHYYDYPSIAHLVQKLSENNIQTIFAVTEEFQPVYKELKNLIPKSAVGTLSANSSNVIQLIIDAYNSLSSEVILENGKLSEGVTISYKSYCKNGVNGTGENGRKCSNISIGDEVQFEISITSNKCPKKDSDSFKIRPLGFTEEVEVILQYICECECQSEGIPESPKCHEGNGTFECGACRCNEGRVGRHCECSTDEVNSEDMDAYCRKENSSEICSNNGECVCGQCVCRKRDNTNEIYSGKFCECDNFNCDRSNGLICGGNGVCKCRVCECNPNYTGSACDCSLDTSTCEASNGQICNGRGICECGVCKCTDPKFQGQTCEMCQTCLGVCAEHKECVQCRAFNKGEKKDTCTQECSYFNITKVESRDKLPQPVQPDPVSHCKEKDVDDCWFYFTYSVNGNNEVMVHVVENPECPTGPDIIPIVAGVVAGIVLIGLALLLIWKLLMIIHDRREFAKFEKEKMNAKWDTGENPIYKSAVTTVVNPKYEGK
# Chain of Integrin beta-1 (Homo sapiens) + Integrin alpha-4 (Homo sapiens) (P13612 whole entry, looked up): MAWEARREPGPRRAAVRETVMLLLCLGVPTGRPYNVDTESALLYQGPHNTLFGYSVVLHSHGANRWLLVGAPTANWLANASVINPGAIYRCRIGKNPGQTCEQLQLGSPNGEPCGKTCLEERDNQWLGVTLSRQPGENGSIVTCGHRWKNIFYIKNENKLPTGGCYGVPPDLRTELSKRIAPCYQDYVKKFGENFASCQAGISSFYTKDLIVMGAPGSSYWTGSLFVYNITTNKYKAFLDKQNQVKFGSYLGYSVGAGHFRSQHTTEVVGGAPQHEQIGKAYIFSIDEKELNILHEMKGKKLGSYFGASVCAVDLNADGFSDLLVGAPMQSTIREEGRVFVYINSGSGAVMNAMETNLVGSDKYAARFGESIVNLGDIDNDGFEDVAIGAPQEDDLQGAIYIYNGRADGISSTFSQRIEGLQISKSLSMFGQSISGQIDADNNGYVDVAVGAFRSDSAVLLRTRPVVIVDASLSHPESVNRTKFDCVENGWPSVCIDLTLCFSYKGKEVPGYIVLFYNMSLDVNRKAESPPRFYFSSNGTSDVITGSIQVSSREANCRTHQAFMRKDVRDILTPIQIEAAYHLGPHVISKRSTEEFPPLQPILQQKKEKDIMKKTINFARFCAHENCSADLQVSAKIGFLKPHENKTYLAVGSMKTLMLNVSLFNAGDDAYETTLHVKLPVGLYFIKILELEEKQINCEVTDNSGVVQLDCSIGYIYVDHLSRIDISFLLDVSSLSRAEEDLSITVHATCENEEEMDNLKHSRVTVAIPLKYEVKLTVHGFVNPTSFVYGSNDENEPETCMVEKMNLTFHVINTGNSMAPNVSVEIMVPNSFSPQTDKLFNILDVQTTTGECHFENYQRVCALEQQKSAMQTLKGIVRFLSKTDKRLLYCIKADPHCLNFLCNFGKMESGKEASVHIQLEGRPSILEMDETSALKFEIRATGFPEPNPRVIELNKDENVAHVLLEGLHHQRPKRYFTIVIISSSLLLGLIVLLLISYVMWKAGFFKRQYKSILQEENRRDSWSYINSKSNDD
# Chain of ATP-binding cassette sub-family B member 6 (Homo sapiens) (Q9NP58 whole entry, looked up): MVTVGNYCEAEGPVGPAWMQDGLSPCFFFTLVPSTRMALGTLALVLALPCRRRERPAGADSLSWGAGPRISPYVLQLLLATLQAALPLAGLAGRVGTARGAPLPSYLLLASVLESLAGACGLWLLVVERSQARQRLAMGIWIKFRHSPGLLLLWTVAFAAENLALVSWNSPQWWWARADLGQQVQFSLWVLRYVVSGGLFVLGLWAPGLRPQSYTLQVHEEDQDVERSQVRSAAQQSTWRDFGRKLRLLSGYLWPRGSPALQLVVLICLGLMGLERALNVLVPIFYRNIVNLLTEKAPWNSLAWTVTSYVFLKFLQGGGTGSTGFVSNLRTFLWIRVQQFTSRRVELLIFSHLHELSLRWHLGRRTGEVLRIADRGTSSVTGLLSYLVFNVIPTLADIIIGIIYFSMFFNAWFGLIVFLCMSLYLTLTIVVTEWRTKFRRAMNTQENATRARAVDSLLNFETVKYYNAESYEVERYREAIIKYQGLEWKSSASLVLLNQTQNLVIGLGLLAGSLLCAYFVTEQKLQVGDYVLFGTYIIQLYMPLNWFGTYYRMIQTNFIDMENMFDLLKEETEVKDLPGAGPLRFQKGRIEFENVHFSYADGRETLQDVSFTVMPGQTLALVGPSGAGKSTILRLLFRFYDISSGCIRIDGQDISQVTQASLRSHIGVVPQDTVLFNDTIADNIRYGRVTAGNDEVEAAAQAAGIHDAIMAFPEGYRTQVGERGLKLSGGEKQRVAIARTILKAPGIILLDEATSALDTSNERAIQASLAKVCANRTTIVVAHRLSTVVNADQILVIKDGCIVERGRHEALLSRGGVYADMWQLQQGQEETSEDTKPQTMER
# Chain of Beta-adrenergic receptor kinase 1 (Homo sapiens) (P25098 whole entry, looked up): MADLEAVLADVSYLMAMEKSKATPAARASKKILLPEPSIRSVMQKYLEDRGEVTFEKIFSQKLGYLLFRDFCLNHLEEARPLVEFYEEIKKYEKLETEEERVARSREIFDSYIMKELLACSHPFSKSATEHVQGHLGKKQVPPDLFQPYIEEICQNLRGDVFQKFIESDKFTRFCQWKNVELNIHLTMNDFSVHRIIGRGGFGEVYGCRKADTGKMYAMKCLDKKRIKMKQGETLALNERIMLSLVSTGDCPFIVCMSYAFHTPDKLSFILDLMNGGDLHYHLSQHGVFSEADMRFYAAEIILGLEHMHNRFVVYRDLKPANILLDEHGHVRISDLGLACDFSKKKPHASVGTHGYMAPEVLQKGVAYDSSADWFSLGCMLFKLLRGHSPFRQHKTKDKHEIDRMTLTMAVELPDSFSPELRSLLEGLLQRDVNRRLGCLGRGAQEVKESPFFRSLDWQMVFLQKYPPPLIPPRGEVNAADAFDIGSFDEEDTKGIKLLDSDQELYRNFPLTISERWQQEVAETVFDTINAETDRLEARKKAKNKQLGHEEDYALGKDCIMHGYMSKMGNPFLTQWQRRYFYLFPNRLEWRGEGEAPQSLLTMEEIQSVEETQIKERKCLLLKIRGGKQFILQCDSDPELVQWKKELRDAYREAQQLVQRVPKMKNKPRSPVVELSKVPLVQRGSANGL
# Chain of Beta-2 adrenergic receptor (Homo sapiens) (P07550 whole entry, looked up): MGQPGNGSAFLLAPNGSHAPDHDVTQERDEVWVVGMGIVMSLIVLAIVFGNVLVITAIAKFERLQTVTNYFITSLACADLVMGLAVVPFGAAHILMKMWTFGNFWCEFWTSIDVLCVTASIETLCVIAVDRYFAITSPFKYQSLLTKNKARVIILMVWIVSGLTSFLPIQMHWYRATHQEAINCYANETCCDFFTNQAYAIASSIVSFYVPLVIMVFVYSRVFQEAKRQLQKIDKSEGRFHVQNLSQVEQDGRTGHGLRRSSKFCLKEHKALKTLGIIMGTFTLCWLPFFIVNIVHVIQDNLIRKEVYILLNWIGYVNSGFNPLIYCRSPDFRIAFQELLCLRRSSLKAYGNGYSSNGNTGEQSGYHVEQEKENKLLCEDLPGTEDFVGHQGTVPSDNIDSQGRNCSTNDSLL
SMILES,percent of DMSO control GFP [1],GFP response vs DMSO [2],percent response of DMSO control [3],GFP response vs DMSO [4],double positive events [5] [%],vesicle binding response [5],inhibition [6],superoxide response (% of plate) [7],aptamer binding inhibition [8],response [9],inhibition [10],response [11],binding (% of control) [12],efflux inhibition (fraction of control) [13],inhibition [14],differentiation response [15],"GFP response, % of DMSO [16]"
Cc1ccccc1NC(=O)C1c2ccccc2Oc2ccccc21,96.1% (inactive),120% (inactive),110% (inactive),77.6% (inactive),65.5,217% (inactive),4.52% (inactive),86.5% (inactive),2% (inactive),-5.21% (inactive),-0.97% (inactive),-0.9% (inactive),105% (inactive),0.16 (inactive),12% (inactive),-4.09% (inactive),–
Cc1ccc2[nH]c3c(c2c1)CN(C(=O)CN1CCSCC1)CC3,100% (inactive),93% (inactive),101% (inactive),102% (inactive),60.8,66.8% (inactive),-51.3% (inactive),–,0% (inactive),-263% (inactive),-3.3% (inactive),0.82% (inactive),439% (inactive),-0.04 (inactive),–,28.6% (inactive),101% (inactive)
Cc1cc(C(C)(C)C)cc(C)c1CC1=NCCN1,93.7% (inactive),133% (inactive),96.6% (inactive),77.6% (inactive),62.8,214% (inactive),18.1% (inactive),104% (inactive),1% (inactive),-5.36% (inactive),5.97% (inactive),-7.49% (inactive),98.5% (inactive),0.12 (inactive),10% (inactive),2.46% (inactive),–
OC[C@H]1O[C@@H](n2cnc3c(Nc4ccccc4)ncnc32)[C@H](O)[C@@H]1O,92.4% (inactive),118% (inactive),112% (inactive),73.2% (inactive),62.8,139% (inactive),-9.06% (inactive),110% (inactive),1% (inactive),-8.38% (inactive),-2.59% (inactive),-0.49% (inactive),103% (inactive),0.3 (inactive),10% (inactive),2.46% (inactive),–
COc1ccc(Cc2nc(-c3ccc(Br)cc3)no2)cc1,100% (inactive),103% (inactive),101% (inactive),95.3% (inactive),40,–,-12.9% (inactive),117% (inactive),-1% (inactive),-5.31% (inactive),58.9% (active),-2.85% (inactive),99.3% (inactive),0.14 (inactive),-4% (inactive),48.1% (inactive),102% (inactive)
CCCCC/C=C\C[C@H](O)/C=C/c1cccc(C[C@H](O)CCCCO)n1,97.9% (inactive),111% (inactive),111% (inactive),75.9% (inactive),52.3,41.1% (active),-3.24% (inactive),116% (inactive),1% (inactive),-7.36% (inactive),-4.61% (inactive),1.37% (inactive),103% (inactive),0.16 (inactive),10% (inactive),-2.46% (inactive),–
NC12CC3CC(CC(C3)C1)C2,94.4% (inactive),119% (inactive),111% (inactive),78.7% (inactive),60.2,195% (inactive),-27.5% (inactive),96.9% (inactive),-5% (inactive),-15.1% (inactive),0.4% (inactive),3.04% (inactive),102% (inactive),-0.24 (inactive),15% (inactive),-1.64% (inactive),–
CCC1(c2ccccc2)C(=O)NCNC1=O,102% (inactive),94.1% (inactive),95.4% (inactive),87.4% (inactive),61.9,285% (inactive),5.77% (inactive),–,2% (inactive),7.83% (inactive),13.7% (inactive),1.33% (inactive),101% (inactive),0.77 (active),-12% (inactive),13.9% (inactive),92.6% (inactive)
CC1(C)CC(=O)C(C(=O)CCCCC(=O)C2C(=O)CC(C)(C)CC2=O)C(=O)C1,105% (inactive),114% (inactive),112% (inactive),91.3% (inactive),76,197% (inactive),-6.15% (inactive),97.2% (inactive),-1% (inactive),-2.15% (inactive),-8.71% (inactive),-8.22% (inactive),114% (inactive),-0.24 (inactive),14% (inactive),-2.46% (inactive),–
Cc1cc(-c2ccccc2)nnc1NCCN1CCOCC1,102% (inactive),114% (inactive),93.9% (inactive),74.3% (inactive),67.8,223% (inactive),0.64% (inactive),94.8% (inactive),32% (active),2.57% (inactive),-1.22% (inactive),-0.98% (inactive),109% (inactive),0 (inactive),19% (inactive),4.09% (inactive),–
